Results on 40 compounds are retold here after PubChem BioAssay AID1845225 (National Center for Advancing Translational Sciences (NCATS), 2023).

Records with an inconclusive call do not appear. Active and inactive are the calls of the source. The call rests on the fitted dose curve; in most records, active means well fitted curve in the direction sought with a large enough effect; inconclusive means small, poorly fitted or top-dose-only effect, or effect the other way, or another doubt; inactive means no such curve, though single readings can be large or run the other way.

This test in a line: Confirmatory redox qHTS assay for identification of artifact compounds.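 Further: 0% = DMSO and 100% = DA3003 at 10 µM.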 As to conditions: Amplex Red/HRP redox cycling with DTT, fluorescence; series mostly up to 39 µM. Put shortly: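 Amplex Red (25 uM final) and HRP (250 mU/mL final) in HBSS, compound 15 min, then 250 uM DTT final 30 min, room temperature, dark; fluorescence 525/598 nm, normalized to DMSO and 10 uM DA3003, Hill fitted.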
Take `CCCCCCCCOc1ccc(C(=O)O)cc1`: the compound was classed as inactive.

Turning to `CCOc1ccc(C(=O)N2CCC(c3nc(-c4ccc(S(=O)(=O)N5CCCC5)cc4)no3)CC2)cc1`, the outcome was inactive.

On to `Cc1cccc(N2CCN(CCCNC(=O)c3nnc(Cc4c(F)cccc4Cl)o3)CC2C)c1` (stereo not given), for which the call was inactive.

Regarding `COc1cc(OC)c(NC(=O)C(c2ccccc2)N2Cc3ccccc3C2=O)cc1Cl` (stereo not given), the result was inactive.

Take `CCOC(=O)c1c(C)[nH]c(CCC(=O)NCCCN2CCN(c3ccc(F)cc3)CC2)c1C`: the outcome was inactive.

On to `Cc1cc(C)nc(NC(=S)N2CCN(c3ccc(F)c(F)c3F)CC2)c1`, for which the outcome was inactive.

`CCCCCOC(=O)c1[nH]c2c(c1C)C(=O)CC(c1ccco1)C2` (stereo not given): the compound was called inactive.

As to `O=C1c2oc3ccc(F)cc3c(=O)c2C(c2cccc([N+](=O)[O-])c2)N1CCCN1CCOCC1` (stereo not given), the call was inactive.

With `CCC(C)NC(=O)c1ccc2nc(-c3cccs3)c(-c3cccs3)nc2c1` (stereo not given), the outcome was inactive.

Turning to `COc1ccc(N2CC(NC(=O)c3ccco3)CC2=O)cc1` (stereo not given), the call was inactive.

Take `Cc1ccc(C)c(N2CCN(S(=O)(=O)c3cc(Br)cc4c3N(C(=O)C3CC3)CC4)CC2)c1`: the compound was classed as inactive.

On to `O=C1C2C3CCCC3=C3CCCC3C2C(=O)N1c1ccc(Cl)cc1` (stereo not given), for which the compound was called inactive.

Turning to `Cc1ccc(OCCn2c(CCNC(=O)OC(C)(C)C)nc3ccccc32)cc1`, the result was inactive.

`Oc1ccc(CNc2cccc(F)c2F)c2cccnc12`: the call was inactive.

On to `Cc1cc(C)c(S(=O)(=O)NCC(c2ccco2)S(=O)(=O)c2cccs2)c(C)c1` (stereo not given), for which the compound was called inactive.

As to `FC(F)(F)c1ccccc1-c1nc(NCC23CC4CC(CC(C4)C2)C3)c2ccccc2n1`, the result was inactive.

For the compound `Cc1ccccc1NC(=O)Cn1c(=O)n(CCc2ccccc2)c(=O)c2sc3ccccc3c21`, the result was inactive.

As to `O=C(NCCC1=CCCCC1)c1ccc2c(c1)N(Cc1cccc(Cl)c1)C(=O)c1ccccc1S2=O` (stereo not given), the call was inactive.

In the case of `CC(C)C[C@H](NC(=O)[C@@H](Cc1c[nH]c2ccccc12)NC(=O)[C@H](Cc1ccc(O)cc1)NC(=O)[C@H](CO)NC(=O)[C@H](Cc1c[nH]c2ccccc12)NC(=O)[C@H](Cc1cnc[nH]1)NC(=O)[C@@H]1CCC(=O)N1)C(=O)N[C@@H](CCCN=C(N)N)C(=O)N1CCC[C@@H]1C(=O)NCC(N)=O`, the compound was classed as inactive.

For `O=C(Nc1nnc(-c2ccccc2)s1)c1ccc(S(=O)(=O)N2CCCC2)cc1`, the compound was classed as inactive.

With `COC(=O)c1c(SC)nc2ccccc2c1OCc1ccc(Br)cc1`, the compound was classed as inactive.

For `O=C(CSc1nc(-c2ccccc2)[nH]c1-c1ccc(F)cc1)NC1CCCC1`, the outcome was inactive.

`COc1ccccc1NC(=O)CSc1nnc(NC(=O)NC2CCCCC2)s1`: the call was inactive.

Regarding `COc1cc2nc(N3CCCCC3)nc(NC(C)C)c2cc1OC`, the compound was classed as inactive.

In the case of `CCOc1ccc(C(=O)c2cn(CC(=O)Nc3cc(OC)ccc3OC)c3cc(OC)c(OC)cc3c2=O)cc1`, the result was inactive.

As for `Cc1ccc2c(c1)cc(C(=O)NCc1ccc(F)cc1)n2C`, the call was inactive.

`COc1ccc(C(=O)O)cc1Nc1nc2ccc(C)cc2n2cnnc12`: the result was inactive.

With `O=C(Nc1ccc(Cl)cc1)N1CCC(c2ccccc2)C1` (stereo not given), the outcome was inactive.

Consider `CN1C(CC(=O)c2ccccc2)CCCC1CC(O)c1ccccc1` (stereo not given), for which the call was inactive.

`O=C(NCCc1csc(-c2cccc(F)c2)n1)C(=O)Nc1cc(F)ccc1F`: the compound was called inactive.

Take `O=S(=O)(NCCCCNS(=O)(=O)c1cccc2cccnc12)c1cccc2cccnc12`: the result was inactive.

On to `COc1ccc(N2CCN(Cc3cc(=O)oc4ccc(OC)cc34)CC2)cc1`, for which the compound was called inactive.

Turning to `COc1ccccc1Cn1c(CNS(=O)(=O)c2ccc3c(c2)CCCC3)nc2cccnc21`, the compound was called inactive.

In the case of `Cc1ccccc1S(=O)(=O)Nc1cnccc1C(=O)Nc1nc(-c2ccccc2)cs1`, the compound was classed as inactive.

As to `O=S(=O)(c1ccc(Cl)cc1)N1CCC(c2ccncc2)CC1`, the outcome was inactive.

In the case of `COc1cc2c3cc1OCc1c(O)c(OC)cc4c1C(Cc1ccc(cc1)Oc1cc(ccc1O)CC3N(C)CC2)N(C)CC4` (stereo not given), the result was inactive.

As to `Cc1cc(NC(=O)c2ccc([S+](=O)([O-])NCc3ccc(Cl)c(Cl)c3)cc2)no1`, the call was inactive.

Regarding `COc1ccc(NC(=O)N(Cc2nnc3n2CCCCC3)c2ccc(OC)c(Cl)c2)cc1`, the compound was classed as inactive.

For the compound `O=C(CN1C(=O)CCn2nc(-c3ccccc3)cc21)NCc1ccc(F)cc1`, the compound was called inactive.

With `CC(C)C[C@H](N)C(=O)N[C@H](C(=O)N[C@H](C(=O)N[C@@H](Cc1ccc(O)cc1)C(=O)N1CCC[C@H]1C(=O)N[C@@H](Cc1c[nH]c2ccccc12)C(=O)N[C@H](C(=O)N[C@@H](CCC(N)=O)C(=O)N[C@@H](CCCN=C(N)N)C(=O)O)[C@@H](C)O)C(C)C)C(C)C`, the redox activity vs DA3003 was -0.687% [at 4.35 µM] (inactive).
